Many of the other results were omitted from the sample, so hits are more common in it than they were.
IL-1B inflam inh: qHTS for Inhibitors of Inflammasome Signaling: IL-1-beta AlphaLISA Primary Screen; hit rate 4.7% among 360,000; THP-1 LPS/ATP IL-1B secretion, AlphaLISA, 16 h; stronger effect = lower value; activity change, % at 57.5 µM; in the data active = activity change below about -50%; inconclusive = mostly about -30% to -49%
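THP-1 cells pretreated 1 hr with compounds (up to 57.5 uM final), then stimulated with LPS (250 ng/mL final) plus ATP (1.25 mM final); secreted IL-1B measured by AlphaLISA after 16 hr, decreased signal indicating inhibition.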
TDP1 cell noCPT: qHTS for Inhibitors of human tyrosyl-DNA phosphodiesterase 1 (TDP1): qHTS in cells in absence of CPT; DT40 Tdp1-/- hTDP1 cells, no CPT, ATP luminescence, 48 h; Potency, µM (series often up to 46.2 µM), for the others: at the highest dose activity change, negative = growth inhibition, most hits filed as inhibitors; hit rate 15% among 420,000; AID 686978, 2013; note: potency is the fitted concentration of half-maximal effect; nearly all actives have a fitted effect of over 55% in size
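Camptothecin absent (DMSO only). Human TDP1-complemented DT40 knockout cells, 400 cells/well, 37 °C for minimum 48 hr; ATP measured via CellTiter-Glo, 30 min dark incubation, luminescence.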
ALOX12 inh: Primary qHTS assay for inhibitors of human arachidonate 12S-lipoxygenase (ALOX12): Round 2; Polyunsaturated fatty acid lipoxygenase ALOX12 (Homo sapiens), P18054; purified 12hLO, xylenol orange hydroperoxide absorbance; Potency, µM (titrated, usually from 108 µM), without a hit: at the highest dose activity change, negative = inhibition, usual class: inhibitors; hit rate 1.1% among 580,000; AID 1671190, 2021; note: potency is the fitted concentration of half-maximal effect
Target sequence (P18054 whole entry, looked up): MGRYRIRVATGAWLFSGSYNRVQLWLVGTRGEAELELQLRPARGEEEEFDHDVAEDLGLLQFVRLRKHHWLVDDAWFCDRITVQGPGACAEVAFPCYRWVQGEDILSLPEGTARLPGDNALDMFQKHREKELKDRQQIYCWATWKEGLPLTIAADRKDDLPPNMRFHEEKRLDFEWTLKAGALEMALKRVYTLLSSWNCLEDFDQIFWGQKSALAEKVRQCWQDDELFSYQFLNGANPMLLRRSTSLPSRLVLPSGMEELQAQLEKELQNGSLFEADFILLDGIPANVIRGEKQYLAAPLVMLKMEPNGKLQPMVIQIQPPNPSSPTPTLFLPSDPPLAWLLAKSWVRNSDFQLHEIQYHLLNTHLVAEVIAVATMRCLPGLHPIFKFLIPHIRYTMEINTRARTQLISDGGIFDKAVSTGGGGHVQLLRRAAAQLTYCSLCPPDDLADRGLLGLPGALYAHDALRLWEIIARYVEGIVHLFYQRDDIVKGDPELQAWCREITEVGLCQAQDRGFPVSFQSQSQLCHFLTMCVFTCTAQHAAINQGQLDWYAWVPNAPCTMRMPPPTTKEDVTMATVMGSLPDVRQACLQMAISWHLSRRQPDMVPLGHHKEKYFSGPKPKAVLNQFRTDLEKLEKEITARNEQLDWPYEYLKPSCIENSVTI
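Purified human 12hLO at 150 nM in 25 mM Hepes, 0.01% Triton X-100, pH 7.0, preincubated 15 min at room temperature with compound. Reaction started with 40 uM arachidonic acid, 30 min at room temperature. Hydroperoxide measured by Fe-xylenol orange, 573/405 nm absorbance ratio.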
HT1080NT lethal: qHTS for induction of synthetic lethality in tumor cells producing 2HG: qHTS for the HT-1080-NT fibrosarcoma cell line | hit rate 1.6% among 360,000 | Potency, µM (doses to about 46.1 µM), without a hit: at the highest dose activity, negative = less viability, hits mostly cytotoxic | AID 686970, 2013 | HT-1080-NT fibrosarcoma viability, CellTiter-Glo ATP luminescence, 48 h;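 note: NT is the 2HG producing partner of a matched IDH1 knockdown line; potency is the fitted concentration of half-maximal effect; 0% = DMSO-treated cells and -100% = media-only wells without cells; nearly all actives have a fitted effect of over 55% in size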
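A 48-hour cytotoxicity screen used HT-1080-NT cells plated 2 hours before compound delivery. ATP-based CellTiter-Glo luminescence measured viability, normalized to DMSO and no-cell controls.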
HT1080 IDH1KD tx: qHTS for induction of synthetic lethality in tumor cells producing 2HG: qHTS for the HT-1080-IDH1KD cell line; hit rate 2% among 360,000; HT-1080 IDH1 knockdown viability, ATP luminescence, 48 h; Potency, µM (highest dose often 46.1 µM), inactives show at the highest dose activity, negative = toxicity, hits mostly cytotoxic;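 note: potency is the fitted concentration of half-maximal effect; 0% = DMSO wells and -100% = cell-free medium wells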
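HT-1080-IDH1KD cells (IDH1 knocked down), 750/well in RPMI with 5% FBS, treated with compound 48 h at 37 degrees C. Viability by CellTiter-Glo luminescence, normalised to DMSO and no-cell wells; concentration-response curves classed.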
DT40 TDP1 CPT: qHTS for Inhibitors of human tyrosyl-DNA phosphodiesterase 1 (TDP1): qHTS in cells in presence of CPT | Potency, µM (series often up to 46.2 µM), inactives show top-dose activity change, negative = growth inhibition, usual class: inhibitors | chicken DT40 Tdp1-/-;hTDP1 cells + 20 nM CPT, ATP luminescence, 48 h | hit rate 12% among 420,000 | AID 686979, 2013; note: potency is the fitted concentration of half-maximal effect; nearly all actives have a fitted effect of over 55% in size
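Chicken DT40 Tdp1-/- cells complemented with human TDP1, 400 cells/well, exposed to compounds plus 20 nM camptothecin for at least 48 h at 37 C; viability read as ATP content by CellTiter-Glo luminescence.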
Numbers without * were called inactive; u = inconclusive; x = no result given; [ ] = dose if it differs, or a comment. Unless noted, calls come from the whole dose curve; as a rule, active = well fitted curve in the direction sought with a large enough effect; inconclusive = small, poorly fitted or top-dose-only effect, or another doubt; inactive = no such curve, though single readings can be large; an effect the other way counts as inactive or inconclusive. Unless noted, % is set by controls: 0 for no effect and ±100 for the full control effect.

SMILES	IL-1B inflam inh	TDP1 cell noCPT	ALOX12 inh	HT1080NT lethal	HT1080 IDH1KD tx	DT40 TDP1 CPT
COc1ccc(/C=C(\C#N)C(=O)NCCc2ccccc2)cc1OCc1ccccc1	-25	16µM*	7%	-24%	u	u
C=CCNC/C=C/c1ccccc1	x	x	0%	x	x	x
O=c1[nH]c2cc3c(cc2cc1C(c1nnnn1Cc1ccccc1)N1CCN2CCCC2C1)OCCO3 (stereo not given)	-2	18µM*	-7%	-17%	0%[9.24 µM]	u
CC(C)(C)c1cc(NC(=O)Nc2ccccc2)no1	-54*	-24%	-5%	8%	3%	u
O=C(Nc1ccc(Br)cc1F)c1ccc2nsnc2c1	4	8.2µM*	-3%	-1%	2%	u
C=CCn1c(SCC(=C)C)nc2c1c(=O)[nH]c(=O)n2C	15	-8%	-22%	0%	0%	-4%
CC(C)Cc1nn2c(=O)cc(COC(=O)c3ccccc3NC(=O)c3cccs3)nc2s1	x	u	-15%	x	x	-16%
Cc1ccc(OCC(=O)N2CCC(Cc3ccccc3)CC2)c([N+](=O)[O-])n1	-17	u	-8%	0%	1%	u
C/C(=N/NC(=O)c1cccs1)c1ccc(Br)cc1	x	x	-30%	x	x	x
NC(Cc1ccc(C(F)(F)F)cc1)c1csc(Nc2ccccn2)n1 (stereo not given)	-77*	u	16%	21µM*	u	u
NC(CSC(c1ccccc1)(c1ccccc1)c1ccc2c(c1)OCO2)C(=O)O (stereo not given)	18	7.3µM*	13µM*	12µM*	18µM*	u
CCOC(=O)C1CCN(c2nc3ccccc3nc2Cl)CC1	x	-11%	0%	x	x	0%
CN1OC[C@@H]2CN(C(=O)CCc3ccccc3)[C@H](c3cccc(Oc4ccccc4)c3)C[C@@H]21	-13	u	-13%	-1%	-4%	u
CCCNC(=O)[C@@H]1CCCN1[C@@H](C(=O)NC)c1ccc(OC)cc1	x	x	10µM*	x	x	x
COc1ccc(NCC(=O)N/N=C(\C)c2cc3ccccc3o2)cc1	-55*	u	-9%	-9%	-11%	u
CNC(=O)COc1ccc2oc3c(c2c1)CCCC3	8	-7%	-2%	25%	10%	8%
COc1ccc(NC(=O)CSc2ccc(NC(C)=O)cc2)cc1S(=O)(=O)N1CCOCC1	-8	-4%	-3%	-5%	-5%	-13%
NCCNC(=O)Cn1c(=O)c2c3c(sc2n(Cc2ccccc2)c1=O)CCCC3	-78*	23µM*	4%	u	u	21µM*
Cc1c(C(=O)OC2CCCCCC2)[nH]c2c1C(=O)CC(c1ccc(Cl)cc1)C2 (stereo not given)	x	-20%	2%	x	x	1%
C[C@@]12C(=O)Nc3ccc(F)cc3C(=O)N1[C@H]1c3ccccc3OC[C@@H]1[C@@H]2c1ccccc1	u	-10%	x	-10%	-4%	u
CCCCCc1c(-c2cccc(Cl)c2)ncn1CCc1ccccc1OC	0	23µM*	-20%	-18%	-15%	23µM*
O=C(Nc1ccc(OC(F)F)c(Cl)c1)c1cccc(OC(F)F)c1	-55*	u	x	u	u	u
CC(C)(C)c1nnc(NC(=O)c2cc(-c3ccccc3)nc3ccccc23)s1	-15	-30%	u	-21%	-20%	-7%
CCCc1ccc(Oc2cn[nH]c2-c2ccc(O)c(C)c2O)cc1	-64*	u	u	u	u	18µM*
CCCCOC(=O)/C=C/c1ccc(OC(=O)OC)c(OC(=O)OC)c1	12	9.2µM*	u	-27%	u	7.3µM*
SMILES	IL-1B inflam inh	TDP1 cell noCPT	ALOX12 inh	HT1080NT lethal	HT1080 IDH1KD tx	DT40 TDP1 CPT
C[C@H](CO)N1C[C@H](C)[C@@H](CN(C)C(=O)Nc2ccc(C(F)(F)F)cc2)Oc2c(NC(=O)CCC(F)(F)F)cccc2C1=O	-66*	u	-11%	-14%	-7%	u
CC(=O)N1c2ccc(S(=O)(=O)NCC3CCC(C(=O)Nc4ccc(C)cn4)CC3)cc2CC1C (stereo not given)	u	u	-10%	u	-18%	u
Nc1nccc(-c2nn(-c3ccc(Cl)cc3)ccc2=O)n1	3	-15%	-9%	6%	1%	-11%
COc1ccc(N(C(=O)c2ccco2)C(C(=O)NC2CCCCC2)c2ccccc2)cc1 (stereo not given)	1	26µM*	11%	2%	-1%	16µM*
CCc1nc(OCc2ccccc2)c2sc3nc4c(cc3c2n1)COC(C)(C)C4	-8	u	-8%	14%	7%	29µM*
CC(=O)c1sc(NC(=O)C2(F)C(F)(F)C(F)(F)C(F)(F)C(F)(F)C2(F)F)nc1C	-88*	5.8µM*	-4%[57.4 µM]	7.1µM*	7.1µM*	4.1µM*
CC(C)Nc1sc(C(=O)c2ccccc2)c(N)c1C#N	x	x	-12%	x	x	x
COc1ccccc1/C=N/OCc1cc(C(C)=O)ccc1OC	-2	-8%	3%	1%	-13%	2%
CC1=C/C(=N/NC(=S)Nc2ccccc2C(F)(F)F)CC1	x	x	9%	x	x	x
CSc1nc2c(=O)[nH]cnc2s1	x	x	8%	x	x	x
N#Cc1cccnc1NCCNc1cc(Cl)nc(N)n1	x	x	-13%	x	x	x
Cc1cc(=O)[nH]c(CCNc2nc(-c3ccncc3)nc3c2c(C)nn3C)n1	x	x	50%	x	x	x
COc1ccccc1N1CCN(C(=O)CCc2ccc(S(=O)(=O)NCC(C)C)cc2)CC1	0	23µM*	0%[57.4 µM]	-11%	-4%	u
Cn1c(=O)c2c(nc(N3CCCCCC3)n2Cc2cccc(Br)c2)n(C)c1=O	x	x	8%	x	x	x
C=CCSc1nnc2n(CCc3ccccc3)c(=O)c3c4c(sc3n12)COC(C)(C)C4	-12	u	134%	0%	0%	23µM*
O=c1cc(/C=C/c2ccccc2)oc2ccccc12	-11	u	12%	u	u	16µM*
COc1cccc(-c2cccc3c2NC(=O)C3(C)Cc2ccccc2F)c1 (stereo not given)	84	-28%	1%	-7%	-18%	-30%
CC(=O)c1ccc(NC(=S)Nc2ccc3cn[nH]c3c2)cc1	-73*	u	-25%	-2%	0%	u
O=C1CSC(=NC2CCCCC2)N1	-96*	18µM*	22%	1%	-1%	23µM*
CN(C)CC[C@H](CSc1ccccc1)Nc1ccc(S(=O)(=O)NC(=O)c2ccc(N3CCN(Cc4ccccc4-c4ccc(Cl)cc4)CC3)cc2)cc1[N+](=O)[O-]	x	x	-1%[57.4 µM]	x	x	x
COc1ccc(NC2(c3nnnn3-c3ccc(OC)c(OC)c3)CCCCC2)cc1OC	x	x	-3%	x	x	x
